Compound activity (PubChem BioAssay)
Hits are enriched below; roughly 2.2% of the tested compounds scored in any of these assays.
Giardia kill – Small Molecules that selectively kill Giardia lamblia: qHTS; 340,000 tested, 0.15% active; Giardia lamblia trophozoite viability; activity change, % at 7.66 µM, hits read low; AID 540267, 2011; in the data active = activity change below about -80%; inconclusive = between about -30% and that limit;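 also: parasites exposed to compound for two days anaerobically before the ATP read; % is scaled to controls: 0 for no effect and ±100 for the full control effect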
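Giardia lamblia trophozoites (100 cells/well) were incubated with compounds for 48 h at 37 deg C under anaerobic conditions. Viability was read as ATP content by one-step luminescence after 15-30 min at room temperature.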
IL2 activator – qHTS of IL-2 Activators; IL-2 activation reporter assay, cell-based qHTS; stimulated with anti-CD3/CD4/CD28 beads; in transgenic mouse T cells; activation, % (series mostly up to about 46 µM); 360,000 tested, 0.065% active; in the data active = activation above about 50%; inconclusive = mostly about 30% to 49%; also: 0% is about no effect
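Quantitative HTS in unstimulated transgenic mouse T cells, with memory T cells as non-tolerant control and PMA/ionomycin as tolerance-bypass control. Compound pretreatment lasted 60 minutes before 18 h bead stimulation; EGFP/DsRed fluorescence read.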
TrxR1 substrate – qHTS Assay for Substrates of Mammalian Selenoprotein Thioredoxin Reductase 1 (TrxR1): qHTS; purified TrxR1 substrate turnover, NADPH consumption readout; Potency, µM (top dose mostly 114 µM), without a hit: at the top dose activity change, negative = substrate turnover; 390,000 tested, 0.01% active; AID 588456, 2011; also: potency is read from the fitted curve at half-maximal effect; % is scaled to controls: 0 for no effect and ±100 for the full control effect; nearly all actives have a fitted effect of over 50% in size
Target sequence (O89049 whole entry, looked up): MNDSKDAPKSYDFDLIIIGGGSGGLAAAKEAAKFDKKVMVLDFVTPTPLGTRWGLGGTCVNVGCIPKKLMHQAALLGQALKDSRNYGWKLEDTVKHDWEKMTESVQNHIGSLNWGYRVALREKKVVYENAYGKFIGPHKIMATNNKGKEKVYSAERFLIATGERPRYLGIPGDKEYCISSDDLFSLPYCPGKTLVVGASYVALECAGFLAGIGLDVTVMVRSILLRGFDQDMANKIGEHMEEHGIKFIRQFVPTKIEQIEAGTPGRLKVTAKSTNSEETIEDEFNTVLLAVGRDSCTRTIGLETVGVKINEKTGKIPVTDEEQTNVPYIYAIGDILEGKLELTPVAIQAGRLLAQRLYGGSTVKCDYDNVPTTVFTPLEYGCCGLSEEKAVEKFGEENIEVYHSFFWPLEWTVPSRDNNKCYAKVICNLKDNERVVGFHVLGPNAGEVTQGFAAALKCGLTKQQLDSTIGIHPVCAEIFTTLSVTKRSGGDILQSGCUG
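Rat TrxR1, dispensed at 90 nM, was prereduced with 400 uM NADPH (final) for 5 min at ~22 deg C, then incubated with compound 15 min before 400 uM selenite. A first-read NADPH fluorescence drop versus no-compound background flagged substrates.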
BRCA1 expr up – qHTS Assay to Identify Small Molecule Activators of BRCA1 Expression | AID 624202, 2012 | 380,000 tested, 1.1% active | MCF7-BRCA1-FFLuc reporter, luminescence, 48 h; response scale: scaled: vehicle 0%, 10 µM genistein 100% | Potency, µM (highest dose often 46.1 µM), for the others: at the highest dose activation, actives largely listed as activators; also: potency is read from the fitted curve at half-maximal effect; nearly all actives have a fitted effect of over 80% in size
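MCF7-BRCA1-FFLuc cells, 2000/well in phenol-red-free MEM, attached 2 h then treated 48 h at 37 C. Luciferase luminescence read 15 min after reagent; normalized to genistein maximum activation (10microM) and DMSO, concentration-response fitted.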
IDH1 R132H inh – qHTS for Inhibitors of mutant isocitrate dehydrogenase 1 (IDH1): qHTS | Potency, µM (highest dose often 76.6 µM), without a hit: at the top dose activity change, negative = inhibition, actives largely listed as inhibitors | 390,000 tested, 0.093% active | AID 602179, 2012 | Isocitrate dehydrogenase [NADP] cytoplasmic (Homo sapiens), O75874 | IDH1-R132H enzyme, NADPH consumption, diaphorase/resazurin fluorescence; also: potency is read from the fitted curve at half-maximal effect; % is scaled to controls: 0 for no effect and ±100 for the full control effect; nearly all actives have a fitted effect of over 65% in size
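IDH1-R132H (0.5 ug/mL dispensed) in pH 7.5 Tris buffer was preincubated 30 min with compound, then given a substrate mix of 0.016 mM NADPH and 2 mM alpha-KG for 80 min at room temperature; remaining NADPH was read by diaphorase/resazurin fluorescence.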
rTrxR1 inhibitor – qHTS Assay for Inhibitors of Mammalian Selenoprotein Thioredoxin Reductase 1 (TrxR1): qHTS | recombinant rTrxR1, NADPH fluorescence consumption, selenite substrate | Potency, µM (doses to about 114 µM), without a hit: at the top dose activity change, negative = inhibition, actives largely listed as inhibitors | 390,000 tested, 1% active; also: potency is read from the fitted curve at half-maximal effect; % is scaled to controls: 0 for no effect and ±100 for the full control effect; nearly all actives have a fitted effect of over 65% in size
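Rat TrxR1 (90 nM in the dispensed reagent) was pre-reduced with 400 uM NADPH for 5 min at room temperature, then incubated with compound for 15 min. After 400 uM selenite was added, NADPH fluorescence (Ex 340/Em 450 nm) was followed for 8 min.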
The depositor's hits bear a star; ? = inconclusive; nt = no result given; [ ] = another dose, or the depositor's remark. Unless noted, calls follow the shape of the dose curve; as a rule, active = well fitted curve in the direction sought with a large enough effect; inconclusive = small, poorly fitted or top-dose-only effect, or another doubt; inactive = no such curve, though single readings can be large; an effect the other way counts as inactive or inconclusive.

SMILES | Giardia kill | IL2 activator | TrxR1 substrate | BRCA1 expr up | IDH1 R132H inh | rTrxR1 inhibitor
Cc1cccc2c1OCC/C2=N\NC(=O)COc1ccccc1 | -13 | -1 | 4% | 11µM* | 2% | 8%
COc1ccc(NC(=O)c2cc(-c3ccc(C)o3)nc3ccccc23)cc1OC | -3 | -4 | 8%[57.1 µM] | 90% | 0% | 28µM*
O=C(Nc1nc(-c2ccccc2)cs1)c1ccco1 | -5 | 1 | -4% | 7.1µM* | 3% | 16%
Cc1cc([N+](=O)[O-])ccc1NC(=O)c1ccco1 | -24 | 1 | 3%[57.1 µM] | -5% | -1% | 1%[57.1 µM]
O=C1CCSC2(C(=O)N(Cc3ccccc3)c3ccccc32)N1c1ccccc1 (configuration not stated) | nt | nt | -10% | nt | ? | -1%
COc1ccc(N2CCN(C(=O)Cc3c(C(=O)O)c(C)cn3C)CC2)cc1 | nt | nt | 4%[57.1 µM] | nt | 15% | 21%[57.1 µM]
Cc1ccc2c(c1)c1c(c(=O)n(Cc3ccccc3)c(=O)n1Cc1cccc(F)c1)n2C | nt | nt | 26% | 6% | -11% | 47%
COC(=O)c1ccc2c(c1)C(C)(C)C(/C=C/c1ccc(O)cc1)=[N+]2C | -18 | -5 | 64% | -97% | ? | 56µM*
CC(C)(C)c1cc(CN(CCO)CCO)cc(C(C)(C)C)c1O | -3 | 0 | 0% | 6% | 3% | 3.5µM*
CC(=O)Nc1ccc2nc3ccccc3nc2c1 | 5 | -1 | 1% | 5.6µM* | 1% | 1%
CCCS(=O)(=O)c1nnnn1-c1cccc(OC)c1 | -8 | -4 | 10% | -59% | 3% | 3.5µM*
COc1ccc(C2/C=C\CN(CC(C)C)C(Cc3ccccc3)C(=O)N2Cc2ccc(F)cc2)cc1 (configuration not stated) | 18 | nt | -4% | nt | nt | 11%
Cc1ncc([N+](=O)[O-])n1CCOC(=O)NC(NCc1ccccc1)C(Cl)(Cl)Cl (configuration not stated) | ? | 0 | -12% | 2% | 10% | -15%
Cc1cccc(NC(=O)Cn2c(=O)n(CCCCCC(=O)NCc3ccc4c(c3)OCO4)c(=O)c3sccc32)c1 | nt | nt | 0% | nt | -14% | 23%
Cc1ccc(O)c(NC(=O)CCC2CCCCC2)c1 | 10 | 1 | 9%[57.1 µM] | 4µM* | 6% | -5%[57.1 µM]
CCC(C)S(=O)(=O)c1oc(-c2cccs2)nc1S(=O)(=O)c1ccccc1 (configuration not stated) | nt | nt | 16% | nt | 8% | 0.71µM*
O=C(Nc1ccc2c(c1)OCCO2)c1ccc(Cl)c(Cl)c1 | 15 | -4 | -4% | 13µM* | 12% | 7%
CCSc1ccccc1C(=O)N1CCN(c2nc3ccccc3s2)CC1 | nt | nt | -6%[57.1 µM] | nt | -10% | 4%[57.1 µM]
O=C(NC1CCC(O)CC1)c1ccc(-c2ccc([N+](=O)[O-])cc2)o1 (configuration not stated) | ? | 0 | -2% | 40% | 5% | 3.2µM*
COc1ccc(-c2c(C#Cc3ccc(N(C)C)cc3)c3ccccc3n2C)cc1 | 6 | 1 | 7% | 0% | -4% | -3%
COc1ccc2c3n([n+]([O-])c2c1)CCN=C3c1ccc(Cl)cc1 | ? | 0 | 3% | -19% | 0% | 12%
O=C(Nc1ccc2c(c1)OCCO2)c1cc(F)c(F)cc1Cl | -11 | 1 | 1% | ? | -1% | 32%
CCOc1ccc(N(CC(=O)Nc2ccc(C)cc2)S(C)(=O)=O)cc1 | -3 | 0 | 6%[57.1 µM] | 8.9µM* | 7% | 14%[57.1 µM]
COc1ccc(Cl)cc1C(=O)NCC(c1ccc(N(C)C)cc1)N1CCCC1 (configuration not stated) | nt | nt | -2%[57.1 µM] | nt | 2% | 2%[57.1 µM]
COc1cc(OC)nc(-n2ncc(Br)c(Br)c2=O)n1 | 15 | -5 | 6% | -83% | 2% | 3.5µM*
